Experimental data reported in the supplement of paper PMC7057948, “A genome-wide approach for identification and characterisation of metabolite-inducible systems” (Nature Communications, 2020).

How the values were obtained:
Test in all cases: relative induction of RFP reporter vs primary effector (background-corrected); higher = stronger activation of the biosensor
Details in all cases: inducer concentration 5 mM; 6 h; Cupriavidus necator H16; minimal medium + 0.4% gluconate
[1] = tested on: AcoR/P_H16_RS19445 acetoin biosensor (pEH052)
Description: (§1)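 C. necator H16 strains, each carrying one of 21 transcription factor/inducible promoter–mRFP biosensor plasmids, were grown in minimal medium in 96-well plates (robotic platform). Each was exposed to 46 structurally or metabolically related compounds at 5 mM at 30 °C. OD-normalised RFP fluorescence was read 6 h later and expressed as relative induction (%) = 100 × (FL compound − FL uninduced)/(FL primary inducer − FL uninduced); mean of n=4.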

[2] = tested on: AraC/P_araBAD L-arabinose biosensor (pEH176)
Description: as §1

[3] = tested on: BenM/P_H16_RS09790 benzoate biosensor (pEH148)
Description: as §1

[4] = tested on: FdsR/P_H16_RS03165 formate biosensor (pEH134)
Description: as §1

[5] = tested on: GabR/P_H16_RS23655 GABA biosensor (pEH256)
Description: as §1

[6] = tested on: HpdR/P_H16_RS18295 3-hydroxypropanoate biosensor (pEH010)
Description: as §1

[7] = tested on: KynR/P_H16_RS14030 L-kynurenine biosensor (pEH136)
Description: as §1

[8] = tested on: NahR/P_H16_RS08125 salicylate biosensor (pEH042)
Description: as §1

[9] = tested on: OapR/P_H16_RS01330 beta-alanine biosensor (pEH147)
Description: as §1

[10] = tested on: PcaQ/P_H16_RS30145 3,4-dihydroxybenzoate biosensor (pEH161)
Description: as §1

[11] = tested on: PhgR/P_H16_RS05530 phenylglyoxylate biosensor (pEH155)
Description: as §1

[12] = tested on: PhhR/P_H16_RS18365 L-phenylalanine biosensor (pEH137)
Description: as §1

[13] = tested on: SauR/P_H16_RS13695 sulfonatoacetate biosensor (pEH157)
Description: as §1

[14] = tested on: TtdR/P_H16_RS10665 tartrate biosensor (pEH083)
Description: as §1

[15] = tested on: XdhR/P_H16_RS05055 xanthine biosensor (pEH154)
Description: as §1

[16] = tested on: heterologous inducible system pEH002 (rhamnose/acrylate/cumate/itaconate set)
Description: as §1

[17] = tested on: heterologous inducible system pEH020 (rhamnose/acrylate/cumate/itaconate set)
Description: as §1

[18] = tested on: heterologous inducible system pEH040 (rhamnose/acrylate/cumate/itaconate set)
Description: as §1

[19] = tested on: heterologous inducible system pEH086 (rhamnose/acrylate/cumate/itaconate set)
Description: as §1

[20] = tested on: BadR/P_H16_RS27200 cyclohexanecarboxylate biosensor (pEH159)
Description: as §1
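Further: RFP excited at 585 nm with emission read at 620 nm, culture medium blanks subtracted from fluorescence and absorbance prior to normalisation.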

| Structure (SMILES) | relative induction of RFP reporter [1] [%] | relative induction of RFP reporter [2] [%] | relative induction of RFP reporter [3] [%] | relative induction of RFP reporter [4] [%] | relative induction of RFP reporter [5] [%] | relative induction of RFP reporter [6] [%] | relative induction of RFP reporter [7] [%] | relative induction of RFP reporter [8] [%] | relative induction of RFP reporter [9] [%] | relative induction of RFP reporter [10] [%] | relative induction of RFP reporter [11] [%] | relative induction of RFP reporter [12] [%] | relative induction of RFP reporter [13] [%] | relative induction of RFP reporter [14] [%] | relative induction of RFP reporter [15] [%] | relative induction of RFP reporter [16] [%] | relative induction of RFP reporter [17] [%] | relative induction of RFP reporter [18] [%] | relative induction of RFP reporter [19] [%] | relative induction of RFP reporter [20] [%] |
| --- | --- | --- | --- | --- | --- | --- | --- | --- | --- | --- | --- | --- | --- | --- | --- | --- | --- | --- | --- | --- |
| Cn1cnc2c1c(=O)[nH]c(=O)n2C [theobromine] | 0.603 | 0.0327 | 0.0104 | 3.33 | -2.07 | 0.0941 | 1.51 | 0.0192 | 0.977 | -0.0479 | 0.316 | 1.05 | -0.00533 | 0.646 | 0.45 | 0.0324 | -0.957 | 0.453 | 0.597 | – |
| NCC(N)C(=O)O (stereo not given) [2,3-diaminopropanoate] | 0.396 | 0.013 | 0.0534 | -1.38 | -1.16 | 0.349 | -0.43 | 0.0162 | 0.656 | -0.0605 | -0.221 | 0.0532 | -0.0132 | -0.586 | -0.1 | 0.0204 | -0.419 | 2.94 | 0.484 | -0.224 |
| O=C(O)CCC(=O)O [succinate] | -1.14 | -0.00365 | -0.0349 | 6.43 | -0.306 | -0.187 | 0.402 | 0.0287 | -0.209 | -0.0829 | -0.471 | 0.239 | -0.0135 | 0.784 | 0.357 | 0.0102 | -1.2 | -1.6 | 0.338 | – |
| NCC(O)C(=O)O (stereo not given) [3-amino-2-hydroxypropanoate] | -0.589 | 0.017 | -0.00343 | -6.17 | -1.08 | -0.132 | -0.0139 | 0.0227 | 33.2 | -0.0272 | -0.304 | -0.491 | 0.0914 | 0.315 | -0.317 | 0.0153 | -1.25 | 0.821 | 0.238 | – |
| Oc1cccc(O)c1 [resorcinol] | 1.11 | -0.0083 | 0.0215 | 3.2 | -1.35 | -0.13 | -0.206 | 0.04 | -1.51 | -0.109 | 0.115 | 0.365 | 0.0138 | 1.74 | -0.161 | -0.00943 | -0.947 | 0.407 | -0.0428 | – |
| CC(N)CC(=O)O (stereo not given) [3-aminobutanoate] | 0.0935 | -0.0347 | 0.00428 | -2.98 | -1.28 | -0.191 | -0.097 | 0.00216 | 57.8 | 0.0297 | 0.0503 | -0.0355 | -0.0365 | 0.625 | 0.412 | 0.0041 | -0.315 | 0.21 | 0.139 | – |
| O=C(O)C1=C[C@@H](O)[C@@H](O)[C@H](O)C1 [shikimate] | 0.0178 | -0.00161 | -0.000316 | -2.48 | -0.317 | 1.03 | -0.0973 | 0.00146 | 0.246 | 2.49 | -0.587 | 0.165 | 0.0792 | -0.0735 | -0.446 | -0.00769 | -0.782 | -0.0558 | 0.188 | – |
| O=C(O)CC(=O)C(=O)O [oxaloacetate] | 0.0874 | -0.00919 | -0.0305 | 2.96 | -0.991 | 0.0505 | -0.384 | 0.0244 | 0.302 | -0.0492 | -0.502 | -0.153 | 0.016 | -0.0827 | -0.199 | 0.0189 | -0.323 | -0.91 | -0.0639 | – |
| NCCc1ccc(O)c(O)c1 [dopamine] | 0.498 | -0.00264 | 0.0224 | 2.79 | 0.204 | 0.166 | 0.568 | 0.0188 | 0.108 | 0.356 | 0.249 | 0.138 | 0.18 | 1.41 | 0.0292 | 0.0361 | 0.433 | 1.22 | 0.396 | – |
| N[C@@H](CC(=O)O)C(=O)O [L-aspartate] | -1.54 | -0.0179 | -0.0325 | 3.34 | -1.17 | -0.138 | -0.00294 | 0.0255 | 0.356 | -0.0549 | -0.232 | 0.437 | 0.0772 | -0.474 | -0.175 | 0.02 | -0.78 | -1.36 | 0.389 | – |
| C[C@H](O)C(=O)O [L-lactate] | 29 | -0.0302 | -0.0365 | 1.58 | -1.56 | 0.0155 | -0.0815 | 0.00963 | -0.633 | -0.0469 | -0.429 | -0.296 | -0.0258 | 0.33 | -0.526 | 0.0108 | -1.63 | -1.88 | -0.0751 | – |
| OC[C@@H](O)[C@@H](O)[C@H](O)[C@H](O)CO [D-mannitol] | 4.32 | -0.00626 | 0.00493 | -0.914 | -0.506 | -0.0887 | 0.488 | 0.0228 | -0.205 | 0.0552 | -0.267 | 0.344 | 0.0255 | 0.195 | -0.267 | -0.000622 | -0.0264 | 0.166 | 0.0103 | – |
| Cn1c(=O)c2c(ncn2C)n(C)c1=O [caffeine] | 3.23 | 0.0778 | 0.0418 | 5.81 | -0.00438 | 0.0271 | 1.64 | 0.0392 | 0.545 | 0.0177 | -0.541 | 1.57 | 0.0139 | 0.808 | 0.33 | 0.0111 | -0.176 | 1.6 | 0.797 | – |
| O=C(O)C1CCCC1 [cyclopentane-1-carboxylate] | 9.44 | 0.014 | 0.298 | -2.26 | -1.83 | -0.057 | 0.335 | -0.00226 | 3.18 | -0.184 | -0.24 | -0.439 | 0.584 | 1.99 | 0.428 | -0.0145 | 0.409 | 7.83 | 0.259 | – |
| NC(C(=O)O)c1ccccc1 (racemic) [D,L-2-phenylglycine] | 2.41 | -0.0373 | 0.0272 | 5.96 | -1.88 | 0.893 | -0.416 | 0.0395 | 0.858 | 0.145 | 1.69 | -0.209 | -0.00851 | 0.176 | 0.377 | 0.012 | 3.29 | 0.705 | 0.876 | – |
| NC(=O)CC[C@H](N)C(=O)O [L-glutamine] | -1.76 | -0.022 | -0.0444 | 4.9 | -2.05 | -0.13 | -0.513 | 0.00325 | -0.494 | -0.146 | -0.333 | -0.432 | 0.0183 | 0.541 | -0.666 | 0.00684 | -0.587 | -2.02 | 0.168 | – |
